{"source": "PubChem BioAssay (Tox21)", "note": "Results filed as inconclusive are left out. A call without a number means that no potency is given here. The source made the active and inactive calls. The call rests on the fitted dose curve; in most records, active means well fitted cell-killing curve with a large enough effect in the repeat runs; inconclusive means weak or mixed curves; inactive means no such curve, though single readings can be large or run the other way. Potency means the concentration at half of the fitted maximal effect."}
{"assay": "qHTS assay to identify small molecule agonists of the peroxisome proliferator-activated receptor delta (PPARd) signaling pathway - cell viability counter screen (AID 743211); further: nearly all actives have a fitted effect of over 55% in size", "conditions": "PPARd-bla HEK293H viability, CellTiter-Glo luminescence, 17 h; series mostly up to 62.6 µM", "source_text": "U.S. Tox21 Program National Center for Advancing Translational Sciences [NCATS] NIH Chemical Genomics Center [NCGC] U.S. Environmental Protection Agency [EPA] National Institutes of Environmental Health Sciences [NIEHS] National Toxicology Program [NTP] U.S. Food and Drug Administration [FDA] Tox21 Assay Overview: The peroxisome proliferator-activated receptors (PPARs) are lipid-activated transcription factors of the nuclear receptor superfamily with three distinct subtypes namely PPAR alpha, PPAR delta (PPARd) and PPAR gamma. All these subtypes heterodimerizes with Retinoid X receptor (RXR) and have different physiological functions. […] To identify the compounds that activate PPAR-delta signaling, GeneBLAzer PPAR delta UAS-bla HEK293H cell line (Invitrogen, Carlsbad, CA, USA) containing a beta-lactamase reporter gene under the control of an Upstream Activator Sequence (UAS) was used to screen the Tox21 compound library. The cytotoxicity of the Tox21 compound library against the PPARd-bla cell line was tested in parallel by measuring the cell viability using CellTiter-Glo assay (Promega, Madison, WI) in the same wells.\nTox21 Assay Protocol Summary: PPARd-bla cells were dispensed at 3000 cells/6uL/well in 1536-well black wall/clear bottom plates using a Multidrop Combi (Thermo Fisher Scientific, Waltham, MA) dispenser. After the assay plates were incubated at 37 C and 5% CO2 for 5 h, 23 nL of compounds dissolved in DMSO, positive controls or DMSO only was transferred to the assay plate by a Pintool station (Kalypsys, San Diego, CA). The assay plates were incubated at 37C for 17 h. After 1 uL of LiveBLAzerTM B/G FRET substrate was added using a Bioraptr Flying Reagent Dispenser (FRD) workstation (Beckman Coulter, Indianapolis, IN, USA), the plates were incubated at room temperature for 2 h, and fluorescence intensity was measured by an Envision plate reader (PerkinElmer, Shelton, CT). For cell viability readout that measures cytotoxicity, 3 ul/well of CellTiter-Glo reagent was added into the assay plates using a Bioraptr FRD. After 30 min incubation at room temperature, the luminescence intensity in the plates was measured using a ViewLux plate reader (PerkinElmer)."}
{"smiles": "C=C(C)C(=O)OCCC(C)OC(=O)C(=C)C", "note": "(stereo not given)", "Potency": "inactive"}
{"smiles": "CCCCCCCCN(C)CCCCCCCC", "Potency": "inactive"}
{"smiles": "C=C(C)C(=O)NCCCN(C)C", "Potency": "inactive"}
{"smiles": "CN(C)C(=O)C(CCN1CCC(O)(c2ccc(Cl)cc2)CC1)(c1ccccc1)c1ccccc1", "Potency": "23.7 µM (active)"}
{"smiles": "Cn1ccc2cc3c(cc21)CCN3C(=O)Nc1cccnc1", "Potency": "inactive"}
{"smiles": "Nc1ccc2cc(S(=O)(=O)O)ccc2c1", "Potency": "inactive"}
{"smiles": "CCCCCCCCCCCl", "Potency": "inactive"}
{"smiles": "CCCCCCC(CCCCCCCCCCC(=O)OCC(COC(C)=O)OC(C)=O)OC(C)=O", "note": "(stereo not given)", "Potency": "inactive"}
{"smiles": "O=C1CC2(CCCC2)CC(=O)N1", "Potency": "inactive"}
{"smiles": "c1ccc(SCCSc2ccccc2)cc1", "Potency": "inactive"}
{"smiles": "CO", "Potency": "inactive"}
{"smiles": "C=CCSCC1Nc2cc(Cl)c(S(N)(=O)=O)cc2S(=O)(=O)N1", "note": "(stereo not given)", "Potency": "inactive"}
{"smiles": "CCCCCCOC(=O)CC(CC(=O)OCCCCCC)(OC(=O)CCC)C(=O)OCCCCCC", "Potency": "inactive"}
{"smiles": "CCCOc1ccccc1-c1nc2n[nH]nc2c(=O)[nH]1", "Potency": "inactive"}
{"smiles": "Cc1onc(-c2ccccc2)c1-c1ccc(S(N)(=O)=O)cc1", "Potency": "inactive"}
{"smiles": "CCCCNc1ccccc1", "Potency": "inactive"}
{"smiles": "CC(=O)NC(Cc1ccccc1)C(=O)O", "note": "(stereo not given)", "Potency": "inactive"}
{"smiles": "CC(C)(O)c1ccccc1", "Potency": "inactive"}
{"smiles": "CC1=CCC2C(C1)C2(C)C", "note": "(stereo not given)", "Potency": "inactive"}
{"smiles": "CCCCCC[C@@H](CCC)C(=O)O", "Potency": "inactive"}
{"smiles": "OCc1ccccn1", "Potency": "inactive"}
{"smiles": "CC(C)(O)Cc1ccccc1", "Potency": "inactive"}
{"smiles": "CC(=O)OC(C)(C)C", "Potency": "inactive"}
{"smiles": "N[C@@H](CS)C(=O)O", "Potency": "inactive"}
{"smiles": "CC(C)(C)C(=O)/C=C/c1ccc(Cl)cc1", "Potency": "inactive"}
{"smiles": "C=CCn1c(=O)n([C@@H]2O[C@H](CO)[C@@H](O)[C@H]2O)c2nc(N)[nH]c(=O)c21", "Potency": "inactive"}
{"smiles": "O=C1OC(=O)c2cc([N+](=O)[O-])ccc21", "Potency": "inactive"}
{"smiles": "O=C(O)c1ccc[n+]([O-])c1", "Potency": "inactive"}
{"smiles": "CCC(=O)c1cccc(Cl)c1", "Potency": "inactive"}
{"smiles": "COc1cccc(Br)c1", "Potency": "inactive"}
{"smiles": "CC(C)COC(=O)C(C)C", "Potency": "inactive"}
{"smiles": "CC(=O)N[C@@H](CCC(N)=O)C(=O)O", "Potency": "inactive"}
{"smiles": "CCCCCN(CCCCC)C(=O)C(CCC(=O)O)NC(=O)c1ccc(Cl)c(Cl)c1", "note": "(stereo not given)", "Potency": "inactive"}
{"smiles": "C1=C\\CC/C=C\\CC/C=C\\CC/1", "Potency": "inactive"}
{"smiles": "COc1ccc(COC=O)cc1", "Potency": "inactive"}
{"smiles": "OC/C=C/c1ccccc1", "Potency": "inactive"}
{"smiles": "C#CC(O)CCCCC", "note": "(stereo not given)", "Potency": "inactive"}
{"smiles": "CCCC(C)C(=O)O", "note": "(stereo not given)", "Potency": "inactive"}
{"smiles": "Cc1cc(C)cc(OCC2CNC(=O)O2)c1", "note": "(stereo not given)", "Potency": "inactive"}
{"smiles": "NC(=O)CCCCC1CCSS1", "note": "(stereo not given)", "Potency": "inactive"}
